Experimental data published in PubChem BioAssay (NCI).
The panel holds about 83,000 compounds, 20% with a hit somewhere; the sample as a whole holds those more often.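 Treatment: one concentration, 48 hours, 96-well format. Scoring: percent growth, with anything below 10 considered active.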 Activity calls are given as the source filed them.

These molecules were tested on MDA-MB-468 breast (assay: NCI-60 one-dose screen, 48 h (100 = growth as untreated, 0 = no growth, -100 = all killed)). Settings: 10 µM unless noted.
`Cc1cc2c(c(C)c1Cl)C(=O)/C(=C/c1cccc([N+](=O)[O-])c1)O2` was tested, and the growth was 92.2% (inactive). In the case of `c1ccc(CO[C@H]2CO[C@H]3[C@@H]2OC[C@@H]3Oc2ccc(Nc3ncnc4ccsc34)cc2)cc1`, the growth was 51.5% (inactive). With `CNc1nc(NC)c2cn[nH]c2n1` the growth was 94.8% (inactive). For `Nc1nsc(C(=O)c2ccc(O)cc2)n1`, the growth was 105% (inactive). `COCCn1cc(-c2nc(-c3cc4cccnc4[nH]3)cs2)c2cc(OC)ccc21` was tested, and the growth was -24% (active).
